Assay results as given in the supplement of paper PMC10849652.
About 8,800 targets were measured; listed, in parts, are those with a hit and a random draw of the rest. About 0.5% of all pairs of compound and target were hits.

Assays:
Assay in all cases: log2 fold change, soluble protein after heating vs DMSO (PISA); higher = thermal stabilisation; K562 lysate, 10 uM; active = over 0.2 and 3.5 SD of the protein, either way, in both replicates (recomputed)
nilotinib = compound: Cc1cn(-c2cc(NC(=O)c3ccc(C)c(Nc4nccc(-c5cccnc5)n4)c3)cc(C(F)(F)F)c2)cn1 [nilotinib]
Outline: (§1)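 A 30 min treatment with 10 μM compound was applied to crude K562 extract at 1 mg/mL protein in PBS pH 7.4 with 1 mM MgCl2. Heating for 3 min spanned 48°C-58°C, after which aliquots were pooled, adjusted to 0.5% NP-40 at 4°C and spun at 21,000xg for 90 min. TMTpro 16plex LC-MS/MS of the supernatant, with channel sums equalised, gave values recorded as log-two fold change in thermal stability against solvent controls, from duplicates.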

[1] = compound: Cc1nc(Nc2n[nH]c3c2CN(C(=O)N[C@H](CN(C)C)c2ccccc2)C3(C)C)c2sccc2n1
Outline: as §1

dasatinib = compound: Cc1nc(Nc2ncc(C(=O)Nc3c(C)cccc3Cl)s2)cc(N2CCN(CCO)CC2)n1 [dasatinib]
Outline: as §1

[2] = compound: Cc1ncc(-c2ccnc(Nc3ccc(S(C)(=O)=O)cc3)n2)n1C(C)C
Outline: as §1

[3] = compound: Cn1cc(-c2ccc3c(c2)CCN3C(=O)Cc2cccc(C(F)(F)F)c2)c2c(N)ncnc21
Outline: as §1

quisinostat = compound: Cn1cc(CNCC2CCN(c3ncc(C(=O)NO)cn3)CC2)c2ccccc21 [quisinostat]
Outline: as §1

tipifarnib = compound: Cn1cncc1[C@@](N)(c1ccc(Cl)cc1)c1ccc2c(c1)c(-c1cccc(Cl)c1)cc(=O)n2C [tipifarnib]
Outline: as §1

[4] = compound: NC(=O)Nc1cc(-c2cccc(F)c2)sc1C(=O)N[C@H]1CCCNC1
Outline: as §1

[5] = compound: NC(=O)c1cnc(N[C@@H]2CCCC[C@@H]2N)nc1Nc1cccc(-n2nccn2)c1
Outline: as §1

[6] = compound: NC1(c2ccc(-c3nc4ccn5c(=O)[nH]nc5c4cc3-c3ccccc3)cc2)CCC1
Outline: as §1

[7] = compound: NCC(=O)Nc1ccc(-n2nc(C(F)(F)F)cc2-c2ccc3c(ccc4ccccc43)c2)cc1
Outline: as §1

vorinostat = compound: O=C(CCCCCCC(=O)Nc1ccccc1)NO [vorinostat]
Outline: as §1

silmitasertib = compound: O=C(O)c1ccc2c(c1)nc(Nc1cccc(Cl)c1)c1ccncc12 [silmitasertib]
Outline: as §1

[8] = compound: O=C1NC(=O)C(c2cnc3ccccn23)=C1c1cn2c3c(cc(F)cc13)CN(C(=O)N1CCCCC1)CC2
Outline: as §1

entospletinib = compound: c1cn2cc(-c3ccc4cn[nH]c4c3)nc(Nc3ccc(N4CCOCC4)cc3)c2n1 [entospletinib]
Outline: as §1

Measured: log2 fold change

STIM1 (UniProt Q13586)
Sequence of UniProt Q13586 (Q13586 whole entry, looked up): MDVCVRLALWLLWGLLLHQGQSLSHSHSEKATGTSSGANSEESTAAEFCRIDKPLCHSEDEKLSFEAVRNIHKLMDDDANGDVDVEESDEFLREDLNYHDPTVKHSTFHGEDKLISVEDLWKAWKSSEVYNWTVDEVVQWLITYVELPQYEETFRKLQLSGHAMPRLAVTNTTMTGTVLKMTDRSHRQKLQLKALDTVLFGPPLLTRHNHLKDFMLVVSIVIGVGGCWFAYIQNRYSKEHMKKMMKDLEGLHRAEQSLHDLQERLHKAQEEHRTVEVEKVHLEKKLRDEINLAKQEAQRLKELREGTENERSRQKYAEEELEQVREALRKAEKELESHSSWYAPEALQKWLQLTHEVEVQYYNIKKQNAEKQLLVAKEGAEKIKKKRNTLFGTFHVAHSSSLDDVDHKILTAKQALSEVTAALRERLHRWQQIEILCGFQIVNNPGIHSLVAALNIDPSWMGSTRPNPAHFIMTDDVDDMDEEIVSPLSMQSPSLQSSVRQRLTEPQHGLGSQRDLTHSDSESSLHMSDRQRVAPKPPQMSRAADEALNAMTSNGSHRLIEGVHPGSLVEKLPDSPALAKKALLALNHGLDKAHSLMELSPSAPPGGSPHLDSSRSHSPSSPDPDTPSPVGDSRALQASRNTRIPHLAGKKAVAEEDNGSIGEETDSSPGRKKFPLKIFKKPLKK
inactive: nilotinib -0.031 | [1] -0.019 | dasatinib -0.03 | [2] 0.001 | [3] -0.027 | quisinostat 0.023 | tipifarnib -0.012 | [4] 0.009 | [5] 0 | [6] -0.031 | [7] 0.026 | vorinostat 0.126 | silmitasertib -0.01 | [8] 0.018 | entospletinib -0.025

STK11IP (UniProt Q8N1F8)
Sequence of UniProt Q8N1F8 (Q8N1F8 whole entry, looked up): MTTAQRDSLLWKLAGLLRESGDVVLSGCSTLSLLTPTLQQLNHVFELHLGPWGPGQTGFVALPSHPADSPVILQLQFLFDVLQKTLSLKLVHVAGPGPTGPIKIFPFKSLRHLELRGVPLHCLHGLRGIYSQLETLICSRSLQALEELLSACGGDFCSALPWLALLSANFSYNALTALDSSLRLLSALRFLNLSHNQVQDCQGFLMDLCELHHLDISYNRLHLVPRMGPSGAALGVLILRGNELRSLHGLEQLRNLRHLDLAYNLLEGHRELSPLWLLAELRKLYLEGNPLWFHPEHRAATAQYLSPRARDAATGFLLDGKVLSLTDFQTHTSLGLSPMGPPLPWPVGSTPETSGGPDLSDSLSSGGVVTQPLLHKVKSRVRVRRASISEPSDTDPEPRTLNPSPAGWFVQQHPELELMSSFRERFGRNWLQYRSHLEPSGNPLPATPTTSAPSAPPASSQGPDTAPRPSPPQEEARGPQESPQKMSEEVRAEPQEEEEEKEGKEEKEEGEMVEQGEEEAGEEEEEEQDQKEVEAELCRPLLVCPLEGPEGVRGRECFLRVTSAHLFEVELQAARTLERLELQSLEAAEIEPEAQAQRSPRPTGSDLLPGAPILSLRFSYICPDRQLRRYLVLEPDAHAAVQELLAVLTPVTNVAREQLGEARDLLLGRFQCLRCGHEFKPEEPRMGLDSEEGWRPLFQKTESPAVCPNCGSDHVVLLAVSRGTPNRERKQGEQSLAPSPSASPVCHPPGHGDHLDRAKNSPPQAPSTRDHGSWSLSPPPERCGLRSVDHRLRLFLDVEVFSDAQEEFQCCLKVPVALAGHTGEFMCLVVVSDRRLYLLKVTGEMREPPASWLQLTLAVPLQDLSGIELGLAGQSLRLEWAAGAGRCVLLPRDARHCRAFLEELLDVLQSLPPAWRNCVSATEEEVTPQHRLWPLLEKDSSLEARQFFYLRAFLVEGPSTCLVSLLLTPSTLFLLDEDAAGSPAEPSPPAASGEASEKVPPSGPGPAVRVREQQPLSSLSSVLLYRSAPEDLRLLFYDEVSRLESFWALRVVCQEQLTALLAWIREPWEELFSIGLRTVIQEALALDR
inactive: nilotinib 0.065 | [1] 0.001 | dasatinib -0.053 | [2] -0.045 | [3] -0.016 | quisinostat -0.029 | tipifarnib -0.033 | [4] -0.012 | [5] -0.014 | [6] 0.037 | [7] -0.017 | silmitasertib 0.025 | [8] 0.008 | entospletinib 0.024
active: vorinostat -0.254

SMYD3 (UniProt Q9H7B4)
Sequence of UniProt Q9H7B4 (Q9H7B4 whole entry, looked up): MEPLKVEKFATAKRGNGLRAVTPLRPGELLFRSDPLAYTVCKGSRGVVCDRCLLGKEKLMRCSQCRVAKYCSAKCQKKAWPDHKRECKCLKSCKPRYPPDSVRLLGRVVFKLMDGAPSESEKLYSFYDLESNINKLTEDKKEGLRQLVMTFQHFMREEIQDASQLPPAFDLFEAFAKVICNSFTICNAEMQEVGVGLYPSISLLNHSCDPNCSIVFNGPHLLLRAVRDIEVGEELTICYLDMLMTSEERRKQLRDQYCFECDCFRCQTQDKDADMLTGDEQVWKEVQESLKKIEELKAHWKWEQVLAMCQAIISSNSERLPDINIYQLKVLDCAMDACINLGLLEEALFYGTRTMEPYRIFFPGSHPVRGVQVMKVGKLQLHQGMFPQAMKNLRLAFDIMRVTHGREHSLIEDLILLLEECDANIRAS
active: vorinostat -0.202
inactive: nilotinib 0.004 | [1] 0.022 | dasatinib -0.101 | [2] 0.01 | [3] -0.029 | quisinostat -0.056 | tipifarnib 0.031 | [4] 0.038 | [5] 0.036 | [6] -0.051 | [7] 0.044 | silmitasertib 0.029 | [8] -0.003 | entospletinib -0.008

SND1 (UniProt Q7KZF4)
active: vorinostat -0.414
inactive: nilotinib -0.008 | [1] -0.011 | dasatinib -0.028 | [2] -0.024 | [3] 0.038 | quisinostat -0.033 | tipifarnib -0.003 | [4] 0.05 | [5] -0.007 | [6] -0.017 | [7] 0.001 | silmitasertib 0.048 | [8] 0.013 | entospletinib 0.013

SMARCAD1 isoform 2 (UniProt Q9H4L7)
inactive: nilotinib -0.001 | [1] -0.008 | dasatinib -0.033 | [2] -0.005 | [3] -0.005 | quisinostat -0.054 | tipifarnib -0.025 | [4] 0.016 | [5] 0.059 | [6] -0.007 | [7] -0.005 | silmitasertib 0.012 | [8] 0.014 | entospletinib 0.013
active: vorinostat -0.27

SH3GL1 (UniProt Q99961)
active: vorinostat -0.245
inactive: nilotinib -0.01 | [1] 0.029 | dasatinib -0.024 | [2] 0.01 | [3] -0.009 | quisinostat -0.046 | tipifarnib 0.015 | [4] 0.004 | [5] 0.006 | [6] 0.033 | [7] -0.012 | silmitasertib 0 | [8] 0.009 | entospletinib -0.004

SMIM12 (UniProt Q96EX1)
Sequence of UniProt Q96EX1 (Q96EX1 whole entry, looked up): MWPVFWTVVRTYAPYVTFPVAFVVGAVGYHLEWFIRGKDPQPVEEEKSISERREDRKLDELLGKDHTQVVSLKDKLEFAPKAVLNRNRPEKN
inactive: nilotinib 0.014 | [1] 0.025 | dasatinib 0.09 | [2] 0.027 | [3] 0.061 | quisinostat -0.093 | tipifarnib -0.023 | [4] 0.002 | [5] -0.016 | [6] -0.041 | [7] -0.044 | vorinostat 0.174 | silmitasertib -0.003 | [8] -0.025 | entospletinib -0.058

STK25 (UniProt O00506)
Sequence of UniProt O00506 (O00506 whole entry, looked up): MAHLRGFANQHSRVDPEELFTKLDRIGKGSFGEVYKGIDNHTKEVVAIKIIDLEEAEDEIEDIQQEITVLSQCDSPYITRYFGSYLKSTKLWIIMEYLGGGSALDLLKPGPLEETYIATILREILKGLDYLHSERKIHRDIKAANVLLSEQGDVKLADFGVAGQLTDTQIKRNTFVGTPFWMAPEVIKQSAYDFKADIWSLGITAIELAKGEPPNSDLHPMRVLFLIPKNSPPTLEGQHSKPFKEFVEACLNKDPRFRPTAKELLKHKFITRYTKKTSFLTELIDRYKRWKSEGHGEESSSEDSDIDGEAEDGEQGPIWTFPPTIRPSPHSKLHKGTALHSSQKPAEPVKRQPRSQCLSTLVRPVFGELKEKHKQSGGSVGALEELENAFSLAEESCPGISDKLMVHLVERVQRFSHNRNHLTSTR
inactive: nilotinib 0.037 | [1] 0.265 | dasatinib 0.235 | [2] 0.026 | [3] 0.059 | quisinostat 0.013 | tipifarnib -0.027 | [4] 0.165 | [5] 0.032 | [6] -0.009 | [7] -0.024 | vorinostat -0.06 | silmitasertib 0.051 | [8] -0.03 | entospletinib -0.043

TARBP1 (UniProt Q13395)
Sequence of UniProt Q13395 (Q13395 whole entry, looked up): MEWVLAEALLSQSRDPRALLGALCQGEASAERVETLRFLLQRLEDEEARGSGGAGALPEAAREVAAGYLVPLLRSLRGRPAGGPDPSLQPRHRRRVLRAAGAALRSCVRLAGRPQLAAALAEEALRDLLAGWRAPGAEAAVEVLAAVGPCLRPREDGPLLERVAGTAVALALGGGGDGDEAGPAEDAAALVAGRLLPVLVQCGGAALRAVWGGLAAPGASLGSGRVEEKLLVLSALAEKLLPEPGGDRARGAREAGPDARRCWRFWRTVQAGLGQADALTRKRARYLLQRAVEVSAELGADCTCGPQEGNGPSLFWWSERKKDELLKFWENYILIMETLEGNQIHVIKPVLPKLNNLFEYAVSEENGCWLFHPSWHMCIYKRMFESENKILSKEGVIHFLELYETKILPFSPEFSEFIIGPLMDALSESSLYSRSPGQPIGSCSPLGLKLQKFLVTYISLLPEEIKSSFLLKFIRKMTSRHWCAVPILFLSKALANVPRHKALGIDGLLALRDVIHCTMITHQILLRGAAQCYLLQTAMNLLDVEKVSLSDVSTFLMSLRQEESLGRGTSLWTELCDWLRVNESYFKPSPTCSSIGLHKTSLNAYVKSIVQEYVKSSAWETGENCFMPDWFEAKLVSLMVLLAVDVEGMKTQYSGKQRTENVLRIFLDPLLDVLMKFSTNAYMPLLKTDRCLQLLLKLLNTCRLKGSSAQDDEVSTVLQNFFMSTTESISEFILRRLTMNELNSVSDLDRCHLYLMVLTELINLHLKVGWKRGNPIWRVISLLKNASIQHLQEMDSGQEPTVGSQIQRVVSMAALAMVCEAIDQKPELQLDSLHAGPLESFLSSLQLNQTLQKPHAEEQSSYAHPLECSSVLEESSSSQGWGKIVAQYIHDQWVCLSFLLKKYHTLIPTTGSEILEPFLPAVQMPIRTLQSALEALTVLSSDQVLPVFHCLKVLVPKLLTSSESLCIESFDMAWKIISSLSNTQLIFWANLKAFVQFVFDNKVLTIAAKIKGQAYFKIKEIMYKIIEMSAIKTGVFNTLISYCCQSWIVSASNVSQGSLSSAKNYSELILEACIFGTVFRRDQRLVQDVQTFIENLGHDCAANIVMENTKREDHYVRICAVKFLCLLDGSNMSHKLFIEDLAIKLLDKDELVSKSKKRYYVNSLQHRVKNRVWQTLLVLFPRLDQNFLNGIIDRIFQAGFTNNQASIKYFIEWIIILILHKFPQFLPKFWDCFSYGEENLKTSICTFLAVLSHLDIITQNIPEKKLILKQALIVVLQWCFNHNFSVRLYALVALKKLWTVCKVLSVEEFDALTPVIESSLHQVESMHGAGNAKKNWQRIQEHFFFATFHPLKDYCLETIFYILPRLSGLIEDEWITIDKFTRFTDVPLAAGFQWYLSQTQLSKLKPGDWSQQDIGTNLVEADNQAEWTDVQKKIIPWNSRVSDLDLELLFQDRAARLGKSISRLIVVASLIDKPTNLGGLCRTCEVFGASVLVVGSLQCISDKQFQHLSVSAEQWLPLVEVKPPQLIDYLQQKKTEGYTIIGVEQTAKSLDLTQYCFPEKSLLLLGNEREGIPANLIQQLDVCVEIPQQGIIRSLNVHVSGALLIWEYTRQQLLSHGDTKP
inactive: nilotinib -0.045 | [1] 0.036 | dasatinib -0.03 | [2] -0.003 | [3] 0.046 | quisinostat -0.158 | tipifarnib 0.007 | [4] 0.142 | [5] 0.007 | [6] -0.021 | [7] -0.151 | silmitasertib 0.097 | [8] 0.017 | entospletinib 0.028
active: vorinostat -0.608

SLC27A2 (UniProt O14975)
Sequence of UniProt O14975 (O14975 whole entry, looked up): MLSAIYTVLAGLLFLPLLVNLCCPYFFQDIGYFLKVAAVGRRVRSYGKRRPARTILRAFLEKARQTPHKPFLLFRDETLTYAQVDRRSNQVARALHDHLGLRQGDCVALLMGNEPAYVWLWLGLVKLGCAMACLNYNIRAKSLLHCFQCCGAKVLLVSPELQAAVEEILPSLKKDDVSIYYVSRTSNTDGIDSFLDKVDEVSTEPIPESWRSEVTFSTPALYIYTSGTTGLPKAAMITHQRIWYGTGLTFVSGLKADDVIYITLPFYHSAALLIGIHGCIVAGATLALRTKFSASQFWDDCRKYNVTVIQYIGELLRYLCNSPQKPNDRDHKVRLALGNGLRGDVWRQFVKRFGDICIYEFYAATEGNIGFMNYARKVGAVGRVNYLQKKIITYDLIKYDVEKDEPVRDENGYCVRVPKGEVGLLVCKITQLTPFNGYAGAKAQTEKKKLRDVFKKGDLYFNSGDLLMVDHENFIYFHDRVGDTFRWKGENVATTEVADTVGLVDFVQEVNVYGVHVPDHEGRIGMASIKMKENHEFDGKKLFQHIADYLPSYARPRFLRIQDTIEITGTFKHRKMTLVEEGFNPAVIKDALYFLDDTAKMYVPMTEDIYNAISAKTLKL
inactive: nilotinib 0.056 | [1] -0.027 | dasatinib 0.038 | [2] -0.053 | [3] -0.011 | quisinostat -0.078 | tipifarnib 0.031 | [4] -0.06 | [5] -0.033 | [6] 0.029 | [7] -0.108 | vorinostat -0.237 | silmitasertib 0.08 | [8] 0.367 | entospletinib -0.023

SLC20A1 (UniProt Q8WUM9)
inactive: nilotinib -0.021 | [1] -0.001 | dasatinib -0.023 | [2] -0.03 | [3] 0.007 | quisinostat -0.048 | tipifarnib -0.007 | [4] -0.034 | [5] 0.05 | [6] -0.099 | [7] 0 | vorinostat 0.062 | silmitasertib -0.05 | [8] 0.021 | entospletinib 0.064
